# Laboratory results reported in article PMC7862700, “An all-to-all approach to the identification of sequence-specific readers for epigenetic DNA modifications on cytosine”.
# Assays:
# Test in all cases: DAPPL (digital affinity profiling via proximity ligation, sequencing); 10 mM Tris-HCl pH 7.5, 50 mM NaCl, 1 mM DTT, 4% glycerol, room temperature, 30 min; GST-TFs on glutathione beads, 16-mer random dsDNA library, 0.1% formaldehyde crosslink after washing; high values mean tight binding
# FEV = target: T1, FEV (Homo sapiens, UniProt Q99581 1-238); conditions: protein: recombinant; tags: N-terminal GST; dsDNA, one strand shown
# T1 sequence: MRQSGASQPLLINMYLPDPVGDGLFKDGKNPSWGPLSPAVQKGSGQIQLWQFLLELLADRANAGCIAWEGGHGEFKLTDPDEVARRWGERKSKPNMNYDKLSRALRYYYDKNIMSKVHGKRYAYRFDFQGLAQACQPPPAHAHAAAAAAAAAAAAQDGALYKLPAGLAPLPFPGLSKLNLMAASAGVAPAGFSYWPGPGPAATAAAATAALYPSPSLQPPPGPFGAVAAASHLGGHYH
# In short: (§1)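 In yeast, human transcription factors were expressed with a GST fusion, then pulled down on glutathione beads and given DNA barcodes. Pooled with a tag-only sample, they were exposed to 200 nmole of a 16-mer random double-stranded DNA library (Tris/NaCl/DTT/glycerol buffer, room temperature, 30 min), washed, crosslinked with 0.1% formaldehyde, proximity-ligated using BsaI/T4 ligase for 1 h at 37 °C, PCR-amplified and read on an Illumina NextSeq500. Each hexamer's frequency of reads for a factor, divided by the matching frequency for the tag-only sample, gives the binding signal.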
# ETV5 = ETV5 (Homo sapiens, UniProt P41161 1-510); conditions: protein: recombinant; tags: N-terminal GST; dsDNA, one strand shown
# In short: as §1
# HSF1 = HSF1 (Homo sapiens, UniProt Q00613 1-529); conditions: protein: recombinant; tags: N-terminal GST; chain copies: 3; dsDNA, one strand shown
# In short: as §1
# SPIC = target: T2, SPIC (Homo sapiens, UniProt Q8N5J4 1-248); conditions: protein: recombinant; tags: N-terminal GST; dsDNA, one strand shown
# T2 sequence: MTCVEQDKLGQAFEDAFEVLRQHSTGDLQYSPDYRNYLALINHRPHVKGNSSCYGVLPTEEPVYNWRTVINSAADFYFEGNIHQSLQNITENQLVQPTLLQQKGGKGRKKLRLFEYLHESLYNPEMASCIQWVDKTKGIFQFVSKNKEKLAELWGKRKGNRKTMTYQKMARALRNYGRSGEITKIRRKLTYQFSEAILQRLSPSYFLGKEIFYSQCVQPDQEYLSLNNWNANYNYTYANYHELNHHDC
# In short: as §1
# ELF4 = ELF4 (Homo sapiens, UniProt Q99607 1-663); conditions: protein: recombinant; tags: N-terminal GST; dsDNA, one strand shown
# In short: as §1
# ELK4 = target: T3, ELK4 (Homo sapiens, UniProt P28324-2 1-405); conditions: protein: recombinant; tags: N-terminal GST; dsDNA, one strand shown
# T3 sequence: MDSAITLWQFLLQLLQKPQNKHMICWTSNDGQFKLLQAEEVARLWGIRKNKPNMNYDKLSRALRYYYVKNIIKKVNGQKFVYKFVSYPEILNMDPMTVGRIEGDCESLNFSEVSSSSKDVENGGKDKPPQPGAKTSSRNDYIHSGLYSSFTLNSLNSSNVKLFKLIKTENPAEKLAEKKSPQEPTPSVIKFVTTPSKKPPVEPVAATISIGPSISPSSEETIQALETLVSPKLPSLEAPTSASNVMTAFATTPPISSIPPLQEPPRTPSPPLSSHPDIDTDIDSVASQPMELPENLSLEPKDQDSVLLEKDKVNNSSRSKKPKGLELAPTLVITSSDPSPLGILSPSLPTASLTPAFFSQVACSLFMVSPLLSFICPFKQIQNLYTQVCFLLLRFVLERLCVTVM
# In short: as §1
# ETV2 = target: T4, ETV2 (Homo sapiens, UniProt O00321 1-342); conditions: protein: recombinant; tags: N-terminal GST; dsDNA, one strand shown
# T4 sequence: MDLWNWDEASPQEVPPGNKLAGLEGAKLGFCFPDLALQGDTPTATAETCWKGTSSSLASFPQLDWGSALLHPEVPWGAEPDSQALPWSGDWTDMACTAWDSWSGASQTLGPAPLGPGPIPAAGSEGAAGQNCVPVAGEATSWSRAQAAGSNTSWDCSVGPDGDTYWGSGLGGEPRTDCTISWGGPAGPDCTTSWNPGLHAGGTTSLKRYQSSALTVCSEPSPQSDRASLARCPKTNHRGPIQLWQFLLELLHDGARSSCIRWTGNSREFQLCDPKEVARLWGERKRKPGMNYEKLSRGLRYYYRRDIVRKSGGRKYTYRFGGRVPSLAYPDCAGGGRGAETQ
# In short: as §1
# ELF3 = target: T5, ELF3 (Homo sapiens, UniProt P78545 1-371); conditions: protein: recombinant; tags: N-terminal GST; dsDNA, one strand shown
# T5 sequence: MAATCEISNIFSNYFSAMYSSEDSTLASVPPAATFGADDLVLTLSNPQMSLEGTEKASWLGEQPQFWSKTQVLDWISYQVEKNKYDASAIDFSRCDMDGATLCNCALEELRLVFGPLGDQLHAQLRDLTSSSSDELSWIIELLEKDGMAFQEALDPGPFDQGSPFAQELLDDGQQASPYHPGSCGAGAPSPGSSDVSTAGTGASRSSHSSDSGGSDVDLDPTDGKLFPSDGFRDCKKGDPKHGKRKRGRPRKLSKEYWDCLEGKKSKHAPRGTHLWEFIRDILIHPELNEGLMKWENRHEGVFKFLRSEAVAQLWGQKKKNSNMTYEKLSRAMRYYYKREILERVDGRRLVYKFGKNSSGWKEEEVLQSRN
# In short: as §1
# CRX = CRX (Homo sapiens, UniProt O43186 1-299); conditions: protein: recombinant; tags: N-terminal GST; dsDNA, one strand shown
# In short: as §1
# ETV1 = ETV1 (Homo sapiens, UniProt P50549 1-477); conditions: protein: recombinant; tags: N-terminal GST; dsDNA, one strand shown
# In short: as §1
# ERF = target: T6, ERF (Homo sapiens, UniProt P50548 1-548); conditions: protein: recombinant; tags: N-terminal GST; dsDNA, one strand shown
# T6 sequence: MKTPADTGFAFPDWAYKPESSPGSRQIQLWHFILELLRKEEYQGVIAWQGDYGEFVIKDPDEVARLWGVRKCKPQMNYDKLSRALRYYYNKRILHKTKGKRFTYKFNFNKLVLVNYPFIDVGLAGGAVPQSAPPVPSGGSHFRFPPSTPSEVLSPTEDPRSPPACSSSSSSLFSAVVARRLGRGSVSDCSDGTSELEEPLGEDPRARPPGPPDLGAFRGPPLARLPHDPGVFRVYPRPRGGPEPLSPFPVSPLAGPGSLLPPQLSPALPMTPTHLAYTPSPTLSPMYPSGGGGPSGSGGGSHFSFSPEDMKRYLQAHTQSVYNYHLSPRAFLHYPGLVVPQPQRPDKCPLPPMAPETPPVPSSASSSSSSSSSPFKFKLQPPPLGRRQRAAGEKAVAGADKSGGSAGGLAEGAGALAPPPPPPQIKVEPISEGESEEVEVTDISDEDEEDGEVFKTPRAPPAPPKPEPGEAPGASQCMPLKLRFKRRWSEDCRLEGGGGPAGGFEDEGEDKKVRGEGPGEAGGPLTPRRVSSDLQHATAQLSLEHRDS
# In short: as §1
# ETV3L = target: T7, ETV3L (Homo sapiens, UniProt Q6ZN32 1-361); conditions: protein: recombinant; tags: N-terminal GST; dsDNA, one strand shown
# T7 sequence: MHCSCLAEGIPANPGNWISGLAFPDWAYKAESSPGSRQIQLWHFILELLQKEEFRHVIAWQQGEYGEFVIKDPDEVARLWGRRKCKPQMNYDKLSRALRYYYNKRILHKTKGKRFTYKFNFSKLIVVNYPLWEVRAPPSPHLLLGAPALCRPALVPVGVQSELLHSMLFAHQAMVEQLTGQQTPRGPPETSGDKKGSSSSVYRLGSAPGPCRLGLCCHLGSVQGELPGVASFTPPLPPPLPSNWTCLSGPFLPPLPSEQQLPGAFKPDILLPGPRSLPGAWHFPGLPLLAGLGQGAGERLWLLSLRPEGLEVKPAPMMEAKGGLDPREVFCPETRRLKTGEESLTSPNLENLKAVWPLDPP
# In short: as §1
# ETS2 = target: T8, ETS2 (Homo sapiens, UniProt P15036 1-469); conditions: protein: recombinant; tags: N-terminal GST; dsDNA, one strand shown
# T8 sequence: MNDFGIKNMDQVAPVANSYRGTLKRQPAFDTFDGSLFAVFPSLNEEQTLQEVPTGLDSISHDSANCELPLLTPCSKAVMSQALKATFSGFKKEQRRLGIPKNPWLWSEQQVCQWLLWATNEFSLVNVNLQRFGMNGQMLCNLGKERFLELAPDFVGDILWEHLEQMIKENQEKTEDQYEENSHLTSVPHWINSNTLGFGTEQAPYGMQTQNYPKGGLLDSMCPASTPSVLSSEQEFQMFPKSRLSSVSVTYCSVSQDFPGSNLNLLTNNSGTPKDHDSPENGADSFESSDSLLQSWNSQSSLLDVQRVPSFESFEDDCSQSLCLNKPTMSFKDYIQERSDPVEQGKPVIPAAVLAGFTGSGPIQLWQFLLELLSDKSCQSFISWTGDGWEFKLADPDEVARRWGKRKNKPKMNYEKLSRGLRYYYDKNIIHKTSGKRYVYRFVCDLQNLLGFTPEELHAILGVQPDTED
# In short: as §1
# SPDEF = target: T9, SPDEF (Homo sapiens, UniProt O95238 1-335); conditions: protein: recombinant; tags: N-terminal GST; dsDNA, one strand shown
# T9 sequence: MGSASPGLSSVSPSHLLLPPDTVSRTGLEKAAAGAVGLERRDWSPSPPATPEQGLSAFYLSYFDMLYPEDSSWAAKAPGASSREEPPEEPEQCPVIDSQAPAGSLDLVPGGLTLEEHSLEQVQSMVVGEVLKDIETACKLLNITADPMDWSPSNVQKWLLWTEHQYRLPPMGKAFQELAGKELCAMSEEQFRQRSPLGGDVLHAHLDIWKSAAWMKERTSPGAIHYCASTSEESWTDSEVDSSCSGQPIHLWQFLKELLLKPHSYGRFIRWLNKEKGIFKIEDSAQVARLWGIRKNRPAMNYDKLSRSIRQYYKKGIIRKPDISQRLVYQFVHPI
# In short: as §1
# ETV7 = target: T10, ETV7 (Homo sapiens, UniProt Q9Y603 1-341); conditions: protein: recombinant; tags: N-terminal GST; dsDNA, one strand shown
# T10 sequence: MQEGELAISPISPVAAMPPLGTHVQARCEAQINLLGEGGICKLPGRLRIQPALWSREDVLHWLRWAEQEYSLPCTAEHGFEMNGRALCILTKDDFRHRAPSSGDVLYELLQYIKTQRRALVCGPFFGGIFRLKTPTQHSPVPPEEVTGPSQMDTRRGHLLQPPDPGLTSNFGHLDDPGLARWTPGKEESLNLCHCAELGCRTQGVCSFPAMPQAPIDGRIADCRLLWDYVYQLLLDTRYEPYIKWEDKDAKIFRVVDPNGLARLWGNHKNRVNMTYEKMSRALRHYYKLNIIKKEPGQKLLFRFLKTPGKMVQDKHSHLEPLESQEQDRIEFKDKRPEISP
# In short: as §1
# ELF5 = target: T11, ELF5 (Homo sapiens, UniProt Q9UKW6-2 1-255); conditions: protein: recombinant; tags: N-terminal GST; dsDNA, one strand shown
# T11 sequence: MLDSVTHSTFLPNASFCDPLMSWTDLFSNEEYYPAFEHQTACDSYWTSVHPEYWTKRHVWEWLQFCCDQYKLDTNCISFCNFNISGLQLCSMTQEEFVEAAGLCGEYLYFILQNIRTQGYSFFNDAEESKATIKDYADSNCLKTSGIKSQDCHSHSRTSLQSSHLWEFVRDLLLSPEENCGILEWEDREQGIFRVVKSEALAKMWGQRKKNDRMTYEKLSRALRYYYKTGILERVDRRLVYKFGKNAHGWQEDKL
# In short: as §1
# ETV3 = target: T12, ETV3 (Homo sapiens, UniProt P41162-2 1-143); conditions: protein: recombinant; tags: N-terminal GST; dsDNA, one strand shown
# T12 sequence: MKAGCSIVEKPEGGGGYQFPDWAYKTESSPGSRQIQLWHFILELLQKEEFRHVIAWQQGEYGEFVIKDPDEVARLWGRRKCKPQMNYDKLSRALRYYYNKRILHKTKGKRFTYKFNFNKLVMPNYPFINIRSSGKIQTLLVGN
# In short: as §1
# ETV6 = ETV6 (Homo sapiens, UniProt P41212 1-452); conditions: protein: recombinant; tags: N-terminal GST; dsDNA, one strand shown
# In short: as §1
# ELF4, sequence (Q99607 whole entry): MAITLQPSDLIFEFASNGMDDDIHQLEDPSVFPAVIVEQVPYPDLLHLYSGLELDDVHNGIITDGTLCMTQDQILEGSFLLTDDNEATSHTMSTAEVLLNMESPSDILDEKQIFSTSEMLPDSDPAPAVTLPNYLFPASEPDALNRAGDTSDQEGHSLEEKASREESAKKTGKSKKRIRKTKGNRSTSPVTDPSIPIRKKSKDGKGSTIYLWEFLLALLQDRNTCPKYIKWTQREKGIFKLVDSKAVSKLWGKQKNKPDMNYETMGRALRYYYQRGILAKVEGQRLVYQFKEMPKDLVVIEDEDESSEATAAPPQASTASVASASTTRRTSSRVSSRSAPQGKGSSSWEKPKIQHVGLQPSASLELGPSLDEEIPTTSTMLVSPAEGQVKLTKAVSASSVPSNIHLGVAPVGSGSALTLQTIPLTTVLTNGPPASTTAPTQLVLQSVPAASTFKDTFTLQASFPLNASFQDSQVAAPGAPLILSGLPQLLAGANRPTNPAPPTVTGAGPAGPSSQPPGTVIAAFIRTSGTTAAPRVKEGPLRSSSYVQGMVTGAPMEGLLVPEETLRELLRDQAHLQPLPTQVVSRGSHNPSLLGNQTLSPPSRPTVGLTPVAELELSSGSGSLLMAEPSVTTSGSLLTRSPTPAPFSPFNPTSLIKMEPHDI
# ETV5, sequence (P41161 whole entry): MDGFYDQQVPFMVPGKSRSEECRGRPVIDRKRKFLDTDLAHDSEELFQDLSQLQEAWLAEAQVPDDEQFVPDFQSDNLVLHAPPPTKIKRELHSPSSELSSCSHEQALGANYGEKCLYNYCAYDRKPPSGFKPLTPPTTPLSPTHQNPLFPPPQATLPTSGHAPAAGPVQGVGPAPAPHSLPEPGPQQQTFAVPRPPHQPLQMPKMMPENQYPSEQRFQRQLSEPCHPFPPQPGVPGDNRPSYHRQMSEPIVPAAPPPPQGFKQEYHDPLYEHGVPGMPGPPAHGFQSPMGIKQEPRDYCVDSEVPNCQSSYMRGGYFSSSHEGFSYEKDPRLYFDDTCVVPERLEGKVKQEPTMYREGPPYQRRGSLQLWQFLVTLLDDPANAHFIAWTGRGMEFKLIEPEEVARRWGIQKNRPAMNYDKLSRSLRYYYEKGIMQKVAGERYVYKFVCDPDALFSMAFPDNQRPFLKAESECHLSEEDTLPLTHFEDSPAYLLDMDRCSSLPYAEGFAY
# ETV6, sequence (P41212 whole entry): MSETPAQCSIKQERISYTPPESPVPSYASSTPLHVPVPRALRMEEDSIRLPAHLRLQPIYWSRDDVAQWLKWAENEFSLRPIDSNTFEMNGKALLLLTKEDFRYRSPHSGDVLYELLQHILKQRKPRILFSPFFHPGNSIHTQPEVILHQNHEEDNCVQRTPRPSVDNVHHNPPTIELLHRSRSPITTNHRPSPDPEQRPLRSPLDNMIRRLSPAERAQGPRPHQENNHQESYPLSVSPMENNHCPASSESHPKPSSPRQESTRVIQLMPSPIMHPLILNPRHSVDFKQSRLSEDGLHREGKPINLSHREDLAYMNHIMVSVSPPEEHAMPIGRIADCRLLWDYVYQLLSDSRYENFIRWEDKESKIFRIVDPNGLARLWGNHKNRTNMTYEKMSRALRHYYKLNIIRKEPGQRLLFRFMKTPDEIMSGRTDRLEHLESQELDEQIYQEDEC
# HSF1, sequence (Q00613 whole entry): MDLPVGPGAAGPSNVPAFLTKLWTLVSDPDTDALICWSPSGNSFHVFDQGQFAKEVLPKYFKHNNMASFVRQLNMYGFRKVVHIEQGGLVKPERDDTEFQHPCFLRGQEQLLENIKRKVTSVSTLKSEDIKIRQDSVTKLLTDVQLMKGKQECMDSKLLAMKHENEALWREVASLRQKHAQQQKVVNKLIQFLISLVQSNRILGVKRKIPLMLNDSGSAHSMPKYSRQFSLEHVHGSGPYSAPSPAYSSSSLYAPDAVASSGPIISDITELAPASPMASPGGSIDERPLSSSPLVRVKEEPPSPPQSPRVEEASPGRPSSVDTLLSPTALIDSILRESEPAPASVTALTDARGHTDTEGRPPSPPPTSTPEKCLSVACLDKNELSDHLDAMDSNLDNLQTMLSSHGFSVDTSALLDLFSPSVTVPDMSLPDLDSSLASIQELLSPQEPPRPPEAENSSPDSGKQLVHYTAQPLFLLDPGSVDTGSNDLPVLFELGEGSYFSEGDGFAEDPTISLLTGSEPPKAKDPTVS
# CRX, sequence (O43186 whole entry): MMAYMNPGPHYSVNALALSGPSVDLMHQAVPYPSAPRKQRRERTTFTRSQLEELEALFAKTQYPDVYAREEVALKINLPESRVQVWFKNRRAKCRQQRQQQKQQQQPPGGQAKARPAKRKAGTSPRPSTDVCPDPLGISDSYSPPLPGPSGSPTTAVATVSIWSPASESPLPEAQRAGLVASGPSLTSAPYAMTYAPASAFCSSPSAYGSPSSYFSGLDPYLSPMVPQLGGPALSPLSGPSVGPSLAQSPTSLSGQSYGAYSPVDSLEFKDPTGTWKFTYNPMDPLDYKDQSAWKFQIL
# ETV1, sequence (P50549 whole entry): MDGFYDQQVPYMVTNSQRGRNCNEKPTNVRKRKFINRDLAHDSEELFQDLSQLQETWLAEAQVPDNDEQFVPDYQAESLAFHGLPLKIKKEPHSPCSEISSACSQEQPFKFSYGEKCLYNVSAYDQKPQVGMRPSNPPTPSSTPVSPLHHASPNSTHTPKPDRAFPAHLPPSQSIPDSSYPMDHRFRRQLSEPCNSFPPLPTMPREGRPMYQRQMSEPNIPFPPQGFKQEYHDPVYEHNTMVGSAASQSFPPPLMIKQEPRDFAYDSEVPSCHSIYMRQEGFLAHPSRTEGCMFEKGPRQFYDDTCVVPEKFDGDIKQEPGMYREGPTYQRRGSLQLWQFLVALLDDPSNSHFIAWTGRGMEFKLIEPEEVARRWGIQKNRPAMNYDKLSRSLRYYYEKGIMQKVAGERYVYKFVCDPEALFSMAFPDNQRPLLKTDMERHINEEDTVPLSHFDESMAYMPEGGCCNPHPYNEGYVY
sequence,measurement,setting,value
ACGAAT,binding signal,FEV,"1.17 fold enrichment (6-mer frequency, TF over GST control)"
same,binding signal,ETV5,"1.14 fold enrichment (6-mer frequency, TF over GST control)"
same,binding signal,HSF1,"1.39 fold enrichment (6-mer frequency, TF over GST control)"
same,binding signal,SPIC,"1.16 fold enrichment (6-mer frequency, TF over GST control)"
same,binding signal,ELF4,"1.11 fold enrichment (6-mer frequency, TF over GST control)"
same,binding signal,ELK4,"1.2 fold enrichment (6-mer frequency, TF over GST control)"
same,binding signal,ETV2,"1.15 fold enrichment (6-mer frequency, TF over GST control)"
same,binding signal,ELF3,"1.12 fold enrichment (6-mer frequency, TF over GST control)"
same,binding signal,CRX,"1.21 fold enrichment (6-mer frequency, TF over GST control)"
same,binding signal,ETV1,"1.14 fold enrichment (6-mer frequency, TF over GST control)"
same,binding signal,ERF,"1.17 fold enrichment (6-mer frequency, TF over GST control)"
same,binding signal,ETV3L,"1.15 fold enrichment (6-mer frequency, TF over GST control)"
same,binding signal,ETS2,"1.1 fold enrichment (6-mer frequency, TF over GST control)"
same,binding signal,SPDEF,"1.13 fold enrichment (6-mer frequency, TF over GST control)"
same,binding signal,ETV7,"1.23 fold enrichment (6-mer frequency, TF over GST control)"
same,binding signal,ELF5,"1.11 fold enrichment (6-mer frequency, TF over GST control)"
same,binding signal,ETV3,"1.11 fold enrichment (6-mer frequency, TF over GST control)"
same,binding signal,ETV6,"1.11 fold enrichment (6-mer frequency, TF over GST control)"
